# Test results from PubChem BioAssay (NCI).
# This is part of a sample that, as a whole, favours compounds with a hit. Of some 83,000 tested, about 20% had one in any assay.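 Compound tested at a single concentration for 48 hours in 96-well plates; a percent growth value below 10 was scored as active.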 Unmarked numbers belong to inactive results. Active and inactive are the calls of the source.
# Key:
# Experiment in all cases: NCI-60 one-dose screen, 48 h (100 = growth as untreated, 0 = no growth, -100 = all killed)
# Conditions in all cases: 10 µM unless noted
# T-47D breast = tested on: T-47D breast
# MDA-MB-435 melanoma = tested on: MDA-MB-435 melanoma
# SW-620 colon = tested on: SW-620 colon
# MCF7 breast = tested on: MCF7 breast
# HCT-116 colon = tested on: HCT-116 colon
# KM12 colon = tested on: KM12 colon
# HCC-2998 colon = tested on: HCC-2998 colon
# BT-549 breast = tested on: BT-549 breast
SMILES,growth (T-47D breast) [%],growth (MDA-MB-435 melanoma) [%],growth (SW-620 colon) [%],growth (MCF7 breast),growth (HCT-116 colon),growth (KM12 colon) [%],growth (HCC-2998 colon),growth (BT-549 breast) [%]
N#Cc1ccc2nc[nH]c2c1,107,109,104,96.8%,105%,98.5,–,–
C=CCN1CCCC1=O,100,101,102,99.6%,106%,110,–,–
CN(C)c1ncnc2c1cnn2C,88.2,103,98.7,94%,105%,104,98%,–
CC(=O)Nc1ccc(C(=O)c2ccc(S(=O)(=O)Nc3ccccc3)cc2)cc1,99.2,101,103,85.3%,75.4%,108,-97.1% (active),–
CC1(C)CC(=O)C=C(N)C1,141,–,96,160%,102%,124,45.4%,–
CN1C(=O)NC(c2ccc(Cl)cc2)(c2ccc(Cl)cc2)C1=O,94.2,97.3,103,102%,88.2%,87.9,101%,–
O=C(O)Cc1cccc2ccccc12,103,104,102,–,106%,107,95.9%,–
Cc1ccc([N+](=O)[O-])c(C)n1,102,99.8,99.5,96.2%,104%,107,103%,–
CCOC(C=O)OCC,–,102,108,95.4%,105%,104,99.1%,103
CSc1nc2[nH]ncc2c(=O)[nH]1,–,103,95.4,98.1%,98.1%,99.9,108%,88.9
OCCc1ccc(Cl)cc1,–,92.3,105,93.7%,101%,88.9,110%,–
CCCNS(=O)(=O)c1ccc(Cl)cc1,–,93.3,96.2,93.3%,103%,99.6,98.9%,–
O=C(Oc1ccccc1Cl)c1ccc(Cl)cc1Cl,–,95.4,98.9,84.6%,95.2%,87.4,102%,–
COC(=O)c1cccc([N+](=O)[O-])c1,–,117,105,104%,110%,103,99.7%,131
CC(C)C(=O)OCCOc1ccc(C(C)(C)C)cc1,–,87.5,92.2,95.4%,105%,93.3,111%,–
C1C[S+]2CC[S+]1CC2,–,109,101,103%,104%,106,105%,97
CCC(C)c1c(N)n(S(=O)(=O)c2ccc(C)cc2)oc1=O (configuration not stated),–,107,105,108%,102%,104,–,110
CC(C)C(C)(C)C(=O)C(C)(C)C(C)(C)C,–,108,106,97%,97.7%,107,104%,82
O=C(O)c1ccc([N+](=O)[O-])cc1S(=O)(=O)O,–,108,105,104%,95.6%,104,97.8%,108
CCCCCC(=O)OCCC1CCCCC1,–,100,98.4,107%,89.8%,101,99.1%,98.7
CC(=O)Oc1c(Cl)cccc1-c1ccccc1,–,104,96.4,101%,101%,104,–,–

SMILES,growth (T-47D breast) [%],growth (MDA-MB-435 melanoma) [%],growth (SW-620 colon) [%],growth (MCF7 breast),growth (HCT-116 colon),growth (KM12 colon) [%],growth (HCC-2998 colon),growth (BT-549 breast) [%]
CC(CC(CCC(=O)O)(c1ccccc1)c1ccccc1)N(C)C (configuration not stated),–,105,109,91.2%,97.2%,109,106%,68.1
CC(C)C1CCC(C)C(O)C1 (configuration not stated),–,93.5,98,100%,111%,97.3,109%,–
CSCCC(NC(=O)C(Cl)Cl)C(=O)O (configuration not stated),82.9,–,100,95.3%,91.2%,106,98.8%,–
NC(CO)(CO)c1ccccc1,99.7,–,96.9,95.9%,101%,94.5,110%,–
C/C(=N\N=C(/C)c1cccc([N+](=O)[O-])c1)c1cccc([N+](=O)[O-])c1,–,98.9,101,86.8%,89.8%,97.9,98%,46.6
O=C(NCc1ccccc1)c1cccc([N+](=O)[O-])c1,–,98.4,99.2,97.8%,103%,85,108%,–
C/C(=N\Nc1ccc([N+](=O)[O-])cc1[N+](=O)[O-])c1ccc(Br)cc1,–,98.4,101,97.2%,102%,93.3,99.4%,–
Ic1cccs1,–,107,104,97.9%,103%,103,108%,107
COc1cccc(C(=O)O)c1OC,–,90.9,100,87.2%,103%,101,–,–
Cc1ccc(C2CCCCC2)cc1Br,–,100,99.1,96.9%,105%,94.3,105%,–
CC(C)(N)CO[C@H]1C[C@H]2CC[C@@]1(C)C2(C)C,–,94.7,88.1,92.5%,89.9%,94.1,–,93.5
NNc1ncnc2c1ncn2C1OC(CO)C(O)C1O (configuration not stated),–,–,21.4,6.39% (active),4.61% (active),28.5,48.9%,42.3
CCN(C(C)=O)c1ccc([N+](=O)[O-])cc1,–,116,98.2,98.1%,109%,103,97.8%,117
NNc1ncccn1,–,91,94.7,101%,98.1%,101,102%,–
O=C(Nc1cccc(Cl)c1)c1ccc(Cl)cc1Cl,–,89.1,92.7,83.3%,89%,85.1,106%,–
CCN(C(=O)Nc1ccccc1Cl)c1ccccc1,–,98.3,108,100%,112%,105,111%,106
C/C(=N\O)c1ccccn1,–,–,94,99.9%,111%,93.8,109%,–
CC1CN(CCO)CC(C)O1 (configuration not stated),93,–,102,109%,112%,101,119%,–
C=C(C)COc1ccc(C(C)(C)C)cc1,–,93.4,101,98.5%,96%,103,111%,–
COC1OC(C(O)C(O)CO)C(O)C(O)C1O (configuration not stated),–,105,105,97.1%,90.5%,106,107%,91
CC(=O)NC(O)C(Cl)Cl (configuration not stated),–,103,114,93.7%,114%,103,98.4%,85.9
